Over roughly 16,000 sequences, “rpm ratio (pull-down/input)” has its median near 0.5; the highest 2% begin near 5.5. The sample holds the highest values, similar sequences and a random draw of the others, so the mix is not that of the screen.

The target in the test is T1, MBP-FoxP3dN (Mus musculus, UniProt Q99JB6 188-423).
T1 sequence: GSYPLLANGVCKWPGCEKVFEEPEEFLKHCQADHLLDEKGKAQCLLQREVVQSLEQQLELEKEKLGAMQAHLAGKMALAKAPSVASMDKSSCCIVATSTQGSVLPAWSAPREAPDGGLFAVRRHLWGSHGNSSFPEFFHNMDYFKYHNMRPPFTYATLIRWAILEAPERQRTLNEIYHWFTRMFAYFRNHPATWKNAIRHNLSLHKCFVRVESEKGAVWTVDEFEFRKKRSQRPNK
As to the kind of experiment: PD-seq (MBP pull-down with sequencing); 20 mM Tris-HCl pH 7.5, 100 mM NaCl, 1.5 mM MgCl2, 0.4 uM protein, 0.1 uM dsDNA library, 30 min, room temperature, amylose pull-down; high values mean tight binding. Particulars: protein: recombinant; tags: His6-MBP; chain copies: 2; dsDNA, one strand shown. Put shortly:
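Mouse FoxP3 or FoxP1 fragment lacking the N-terminus, His6-MBP-tagged and expressed in E. coli, was incubated at 0.4 µM with 0.1 µM Klenow-filled degenerate double-stranded DNA library for 30 min at room temperature in Tris pH 7.5 buffer with NaCl and MgCl2. Complexes captured on amylose resin were washed three times and their DNA sequenced on Illumina. Binding is reads-per-million enrichment of pull-down over input, replicates pooled.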
Regarding “GATGATTGTTCTCCCAGCTGATGAATTAATTTATTCGAGTAAACAAATTTTCCTAATCTTTCTGTTCAAGCGCCATCTAC”, the binding signal was 2.61 RPM ratio (pull-down/input).
Then “GATGATTGTTCTCCCAGCTGATGAATTCTGTAGGTCGAGTAAACAAATTTTCCTAATCTTTCTGTTCAAGCGCCATCTAC”, with 0.948 RPM ratio (pull-down/input); and “GATGATTGTTCTCCCAGCTGATGAATTGCTTGTCTCGAGTAAACAAATTTTCCTAATCTTTCTGTTCAAGCGCCATCTAC”, with 1.71 RPM ratio (pull-down/input).
As to “GATGATTGTTCTCCCAGCTGATGAATTGTGAATGTCGAGTAAACAAATTTTCCTAATCTTTCTGTTCAAGCGCCATCTAC”, the binding signal is 1.32 RPM ratio (pull-down/input).
Turning to “GATGATTGTTCTCCCAGCTGATGAATTGCATCAATCGAGTAAACAAATTTTCCTAATCTTTCTGTTCAAGCGCCATCTAC”, the binding signal is 3.31 RPM ratio (pull-down/input).
Consider “GATGATTGTTCTCCCAGCTGATGAATTGAGCATTTCGAGTAAACAAATTTTCCTAATCTTTCTGTTCAAGCGCCATCTAC”, for which the binding signal was 6.08 RPM ratio (pull-down/input).
As for “GATGATTGTTCTCCCAGCTGATGAATTTTGCACGTCGAGTAAACAAATTTTCCTAATCTTTCTGTTCAAGCGCCATCTAC”, the binding signal is 3.32 RPM ratio (pull-down/input).
Take “GATGATTGTTCTCCCAGCTGATGAATTTAATTTGTCGAGTAAACAAATTTTCCTAATCTTTCTGTTCAAGCGCCATCTAC”: the binding signal was 3.39 RPM ratio (pull-down/input).
Take “GATGATTGTTCTCCCAGCTGATGAATTTTGACGTTCGAGTAAACAAATTTTCCTAATCTTTCTGTTCAAGCGCCATCTAC”: the binding signal was 0.933 RPM ratio (pull-down/input).
“GATGATTGTTCTCCCAGCTGATGAATTACCAGGCTCGAGTAAACAAATTTTCCTAATCTTTCTGTTCAAGCGCCATCTAC”: the binding signal was 0.357 RPM ratio (pull-down/input).
For “GATGATTGTTCTCCCAGCTGATGAATTGTCATCCTCGAGTAAACAAATTTTCCTAATCTTTCTGTTCAAGCGCCATCTAC”, the binding signal is 0.941 RPM ratio (pull-down/input).
Regarding “GATGATTGTTCTCCCAGCTGATGAATTGTGTTGTTCGAGTAAACAAATTTTCCTAATCTTTCTGTTCAAGCGCCATCTAC”, the binding signal is 8.43 RPM ratio (pull-down/input).
For “GATGATTGTTCTCCCAGCTGATGAATTCCGCAACTCGAGTAAACAAATTTTCCTAATCTTTCTGTTCAAGCGCCATCTAC”, the binding signal was 6.11 RPM ratio (pull-down/input).
With “GATGATTGTTCTCCCAGCTGATGAATTATGATGGTCGAGTAAACAAATTTTCCTAATCTTTCTGTTCAAGCGCCATCTAC” the figure was 1.33 RPM ratio (pull-down/input); with “GATGATTGTTCTCCCAGCTGATGAATTGATTCAGTCGAGTAAACAAATTTTCCTAATCTTTCTGTTCAAGCGCCATCTAC”, 0.28 RPM ratio (pull-down/input); with “GATGATTGTTCTCCCAGCTGATGAATTCGAACACTCGAGTAAACAAATTTTCCTAATCTTTCTGTTCAAGCGCCATCTAC”, 0.457 RPM ratio (pull-down/input).
“GATGATTGTTCTCCCAGCTGATGAATTGTTAACTTCGAGTAAACAAATTTTCCTAATCTTTCTGTTCAAGCGCCATCTAC”: the binding signal is 0.587 RPM ratio (pull-down/input).
As to “GATGATTGTTCTCCCAGCTGATGAATTTTGAGCCTCGAGTAAACAAATTTTCCTAATCTTTCTGTTCAAGCGCCATCTAC”, the binding signal is 0.568 RPM ratio (pull-down/input).
“GATGATTGTTCTCCCAGCTGATGAATTCAATTGGTCGAGTAAACAAATTTTCCTAATCTTTCTGTTCAAGCGCCATCTAC”: the binding signal was 2.04 RPM ratio (pull-down/input).
In the case of “GATGATTGTTCTCCCAGCTGATGAATTCCTGAATTCGAGTAAACAAATTTTCCTAATCTTTCTGTTCAAGCGCCATCTAC”, the binding signal was 0.481 RPM ratio (pull-down/input).
Consider “GATGATTGTTCTCCCAGCTGATGAATTGATCAGGTCGAGTAAACAAATTTTCCTAATCTTTCTGTTCAAGCGCCATCTAC”, for which the binding signal is 0.232 RPM ratio (pull-down/input).
Regarding “GATGATTGTTCTCCCAGCTGATGAATTCTCTACTTCGAGTAAACAAATTTTCCTAATCTTTCTGTTCAAGCGCCATCTAC”, the binding signal is 0.233 RPM ratio (pull-down/input).
In the case of “GATGATTGTTCTCCCAGCTGATGAATTTTGCAATTCGAGTAAACAAATTTTCCTAATCTTTCTGTTCAAGCGCCATCTAC”, the binding signal was 5.75 RPM ratio (pull-down/input).
Then “GATGATTGTTCTCCCAGCTGATGAATTGTAGTTCTCGAGTAAACAAATTTTCCTAATCTTTCTGTTCAAGCGCCATCTAC”, with 1.39 RPM ratio (pull-down/input); and “GATGATTGTTCTCCCAGCTGATGAATTCCGATCATCGAGTAAACAAATTTTCCTAATCTTTCTGTTCAAGCGCCATCTAC”, with 0.404 RPM ratio (pull-down/input); and “GATGATTGTTCTCCCAGCTGATGAATTGCTTATATCGAGTAAACAAATTTTCCTAATCTTTCTGTTCAAGCGCCATCTAC”, with 1.61 RPM ratio (pull-down/input).
With “GATGATTGTTCTCCCAGCTGATGAATTCAGCGCCTCGAGTAAACAAATTTTCCTAATCTTTCTGTTCAAGCGCCATCTAC”, the binding signal was 1.17 RPM ratio (pull-down/input).
“GATGATTGTTCTCCCAGCTGATGAATTCGTTGCATCGAGTAAACAAATTTTCCTAATCTTTCTGTTCAAGCGCCATCTAC”: the binding signal was 2.22 RPM ratio (pull-down/input).
For the sequence “GATGATTGTTCTCCCAGCTGATGAATTTGTTGACTCGAGTAAACAAATTTTCCTAATCTTTCTGTTCAAGCGCCATCTAC”, the binding signal is 7.34 RPM ratio (pull-down/input).
Take “GATGATTGTTCTCCCAGCTGATGAATTATTGCATTCGAGTAAACAAATTTTCCTAATCTTTCTGTTCAAGCGCCATCTAC”: the binding signal was 7.31 RPM ratio (pull-down/input).
Consider “GATGATTGTTCTCCCAGCTGATGAATTGCGGACATCGAGTAAACAAATTTTCCTAATCTTTCTGTTCAAGCGCCATCTAC”, for which the binding signal was 0.781 RPM ratio (pull-down/input).
As for “GATGATTGTTCTCCCAGCTGATGAATTCATCTCATCGAGTAAACAAATTTTCCTAATCTTTCTGTTCAAGCGCCATCTAC”, the binding signal was 0.393 RPM ratio (pull-down/input).
“GATGATTGTTCTCCCAGCTGATGAATTTTACGCCTCGAGTAAACAAATTTTCCTAATCTTTCTGTTCAAGCGCCATCTAC”: the binding signal was 0.506 RPM ratio (pull-down/input).
For “GATGATTGTTCTCCCAGCTGATGAATTAAGTCCGTCGAGTAAACAAATTTTCCTAATCTTTCTGTTCAAGCGCCATCTAC”, the binding signal is 0.307 RPM ratio (pull-down/input).

Values taken from paper PMC12820563, “FoxP3 forms a head-to-head dimer in vivo and stabilizes its multimerization on adjacent microsatellites”.
